This note sets out measurements from PubChem BioAssay (NCATS).

Results filed as inconclusive are left out. Some compounds were tested as several samples or in several runs, with calls that do not always agree. Calls of active or inactive are those of the source. Unless noted, calls come from the whole dose curve; as a rule, active = well fitted curve in the direction sought with a large enough effect; inconclusive = small, poorly fitted or top-dose-only effect, or another doubt; inactive = no such curve, though single readings can be large; an effect the other way counts as inactive or inconclusive.

The target of assay [1] is Tumor susceptibility gene 101 protein (Homo sapiens) (UniProt Q99816). In words: qHTS Validation Assay for Iinhibitors of HIV-1 Budding by Blocking the Interaction of PTAP/TSG101 (AID 485342; calls by dose curve). A digest of the protocol:
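Binding of a FITC-tagged PTAP-motif peptide (50 nM) to the Tsg101 binding domain (10 uM) is monitored by fluorescence polarization. Compounds are pin-delivered before peptide addition, and incubation runs 20 min at room temperature.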
(In general: Quantitative high-throughput screening tests each substance at several concentrations.)

The target in assay [2] is Beta-2 adrenergic receptor (Homo sapiens) (UniProt P07550). In words: qHTS validation assay of beta-arrestin-biased ligands of beta2-adrenergic receptor (AID 485366). In a few lines: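 Screening used a titration range of up to 46 microM in a beta-arrestin recruitment Tango luciferase assay. Cells in 1% FBS medium were treated 18 hr at 37 degrees C, and luminescence was normalized to %Activity.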

Assay [3] deals with Methanococcus maripaludis chaperonin (MmCpn) (UniProt Q6LX38). Description: High-Throughput Screening for Modulators of Cytosolic Chaperonin Activity: MmCpn Primary Screen (AID 488978).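 Note: 50 nM MmCpn enzyme hydrolysing 30 µM ATP at 37 °C.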 A digest of the protocol: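 Steps: chaperonin 50 nM final; add compound, 5 min RT; start with ATP, 30 uM final; hold 10 min at 37C; add ADP Transcreener HTRF reagent, 5 min; read ex 320, em 590 and 665 nm.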

Assay [4] addresses D(1A) dopamine receptor (Homo sapiens) (UniProt P21728). In words: HTS Assay for Allosteric Agonists of the Human D1 Dopamine Receptor: Primary Screen for Potentiators (AID 488982). In a few lines:
(§1)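 Tetracycline-induced HEK293 Trex D1 cells with forced coupling to calcium, loaded with no-wash calcium dye; kinetic fluorescence read 180 s after compound addition for agonism, then a further 180 s after an EC20 dopamine challenge for potentiation.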

Assay [5] concerns the target Ubiquitin carboxyl-terminal hydrolase 2 (Homo sapiens) (UniProt O75604). In words: qHTS Validation Assay for Inhibitors of Ubiquitin-specific Protease USP2a Using CHOP2 as the Reporter (AID 463106). A digest of the protocol: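 Fluorescence read-out at Ex 485nm/Em 531nm after 60min RT, following addition of 25nM Ub-CHOP2 plus 25nM reporter substrate to USP2 core (10nM) pretreated 30min with compound. Data normalized to NEM full inhibition; concentration-response curves fitted.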

The target of assay [6] is DNA polymerase III PolC-type (Bacillus subtilis (strain 168)) (UniProt P13267). In words: qHTS Validation Assay for the Inhibitors of DNA Replication in Gram-Positive Bacteria (AID 485295). Note: potency is the fitted concentration of half-maximal effect. A digest of the protocol: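 First, compound is mixed with the reconstituted replication complex and held at room temperature. Next, circular single-stranded M13Gori with nucleotides starts synthesis. Finally, PicoGreen in EDTA halts the reaction and stains double-stranded product for fluorescence reading.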

Assay [7] addresses ATP-dependent 6-phosphofructokinase (Trypanosoma brucei brucei) (UniProt O15648). Description: qHTS Validation Assay to Find Inhibitors of T. brucei phosphofructokinase (AID 485368). To be noted: outcome: dose series up to 57.5 µM. In a few lines: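 PFK-generated ADP was measured after 45 min at room temperature using ADP-Glo. The reaction contained 0.5 mM F6P and 0.1 mM ATP.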

The target in assay [8] is Thioredoxin reductase 1, cytoplasmic (Rattus norvegicus) (UniProt O89049). In words: qHTS Assay for Substrates of Mammalian Selenoprotein Thioredoxin Reductase 1 (TrxR1) (AID 488772).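 Note: series mostly up to about 57 µM; a drop in NADPH fluorescence below the no-compound background marks a TrxR1 substrate.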 In a few lines:
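In this dual-purpose format, potential substrates are identified from the first fluorescence read after selenite addition, not from the 8-minute delta. Rat enzyme is preincubated with NADPH and then with compound at ~22 deg C.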

Assay [9] has the same target. In words: qHTS Assay for Inhibitors of Mammalian Selenoprotein Thioredoxin Reductase 1 (TrxR1) (AID 488773).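 Note: drop in NADPH fluorescence over an 8 min run after selenite addition; series mostly up to about 57 µM; nearly all actives have a fitted effect of over 40% in size.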 The note with it: Potency: inhibition. In a few lines: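 Inhibition is scored from the loss of NADPH fluorescence between first and last reads of an 8-min kinetic run. Selenite (400 uM) was the substrate, added after 15 min compound preincubation at room temperature.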

For assay [10], the target named is Flap endonuclease 1 (Homo sapiens) (UniProt P39748). Description: qHTS Validation Assay for the Inhibitors of Human Flap endonuclease 1 (FEN1) (AID 488816). In a few lines:
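Enzyme reagent 10 nM; cpds pinned; 15 min RT preinc.; substrate 50 nM final; reads t=0 and 15 min; no-enzyme buffer wells as neg. control; normalized data, 4-parameter Hill fit.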

In assay [11] the target is M-phase phosphoprotein 8 (Homo sapiens) (UniProt Q99549). In words: qHTS Validation Assay for Inhibitors for MPP8 Chromodomain Interactions with Methylated Histone Tails (AID 488949). Note: nearly all actives have a fitted effect of over 55% in size. Note: potency is the fitted concentration of half-maximal effect. A digest of the protocol: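 50 nM MPP8 + 50 nM b-H3K9me3 peptide, PBS pH 7.4/0.01% Tween-20, 30 min RT; + cpd 30 min RT; + AlphaScreen donor/Ni-chelate acceptor beads 10 ug/mL final, 30 min dark; luminescence read.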

Assay [12] deals with Chromobox protein homolog 1 (Homo sapiens) (UniProt P83916). Description: qHTS Validation Assay for Inhibitors of HP1-beta Chromodomain Interactions with Methylated Histone Tails (AID 488953). Note: nearly all actives have a fitted effect of over 50% in size. Note: potency is the fitted concentration of half-maximal effect. In a few lines: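 AlphaScreen proximity readout: streptavidin donor and Ni-chelate acceptor beads, 10 ug/mL final, 30 min dark, RT. Complex of 50 nM HP1-beta and 50 nM b-H3(1-18)K9me3 formed 30 min, then compound-treated 30 min; PBS pH 7.4/0.01% Tween-20.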

In assay [13] the target is D(1A) dopamine receptor (Homo sapiens) (UniProt P21728). Description: HTS Assay for Allosteric Agonists of the Human D1 Dopamine Receptor: Primary Screen for Agonists (AID 488981). Note: potency is the fitted concentration of half-maximal effect. A digest of the protocol: as §1
Assay [14] shares this target. In words: HTS Assay for Allosteric Agonists of the Human D1 Dopamine Receptor: Primary Screen for Antagonists (AID 488983).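 Note: calcium flux response to an EC80 dopamine challenge measured with no-wash dye; nearly all actives have a fitted effect of over 65% in size.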 In a few lines: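 Calcium flux readout, no-wash dye, inducible HEK293 T-REx D1 line (force-coupled). Compound added after 10 s baseline, 180 s kinetic read; then dopamine at EC80, further 180 s read.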
Assay [15] in a line: Quantitative high throughput screen for delayed death inhibitors of the malarial parasite plastid, 96 hour incubation (AID 488745).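 Note: luciferase-expressing P. falciparum in erythrocytes at 2% hematocrit and 0.1% parasitemia; series mostly up to about 29 µM; nearly all actives have a fitted effect of over 70% in size.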 In a few lines:
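Luciferase-expressing P. falciparum, infected RBCs 2% Hct/0.1% parasitemia (final); 96 h cpd exposure, 37 C, 5% CO2; RPMI 1640 + 0.5% Albumax, bicarbonate, gentamycin. Readout: luminescence loss = growth inhibition.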

A short description of assay [16]: Quantitative high throughput screen for delayed death inhibitors of the malarial parasite plastid, 48 hour incubation (AID 488752). Note: nearly all actives have a fitted effect of over 65% in size. A digest of the protocol: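 Luciferase-expressing P. falciparum in RBCs, 2% Hct, 0.1% parasitemia final; RPMI 1640 + 0.5% Albumax; 48 h, 37 C, 5% CO2; luminescence readout, signal drop = growth inhibition.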
The target of assay [17] is Transient receptor potential cation channel subfamily V member 1 (Homo sapiens) (UniProt Q8NER1). In words: HTS Assay for Compounds that Act as Enhancers of the Vanilloid Receptor 1 (AID 488979). In a few lines: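 TRPV1 cells loaded with Fluo-8 calcium dye; compound added and Ca2+ signal (ex 480/em 520 nm) followed 3 min, then capsaicin at EC20 added and read 2 more min to detect enhancement.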

Assay [18] addresses Thyrotropin receptor (Homo sapiens) (UniProt P16473). Description: qHTS Assay for Antagonists of the Thyroid Stimulating Hormone Receptor (AID 488980). Note: series mostly up to about 58 µM. In a few lines:
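Readout is cAMP by HTRF competition between cellular cAMP and cAMP-d2 for a cryptate-labelled antibody. Antagonism was assessed in TSHR-transfected HEK293 cells stimulated with 4 nM TSH (EC80, final) in the presence of RO 20-1724.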

Assay [19] addresses ATP-dependent 6-phosphofructokinase (Trypanosoma brucei brucei) (UniProt O15648). Description: qHTS Assay to Find Inhibitors of T. brucei phosphofructokinase: hit validation (AID 492961).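 Note: luminescence reports ADP formed as PFK phosphorylates fructose-6-phosphate with ATP; series mostly up to about 51 µM.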 A digest of the protocol:
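Inhibition of parasite PFK is measured as reduced ADP formation, quantified via luciferase after ATP depletion. Assay used 0.1 mM ATP, 0.5 mM F6P, 1.25 nM enzyme, 45 min incubation.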

The nature of assay [20]: qHTS Validation Assay to Find Inhibitors of Chronic Active B-Cell Receptor Signaling (AID 485345; active = well fitted curve in the direction sought with a large enough effect in the main read-out, with a control signal flat, not every such curve was filed as active). In a few lines: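 TMD8 ABC-DLBCL cells stably carrying doxycycline-inducible IkappaBalpha–green luciferase fusion plus unfused red luciferase; compounds 46 uM to 3 nM, 4 h at 37C with doxycycline. Corrected green/red luminescence ratio normalized to 10 uM MG-132 and basal cell wells; curves fitted.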

Chain of Flap endonuclease 1 (Homo sapiens) (P39748 whole entry, looked up): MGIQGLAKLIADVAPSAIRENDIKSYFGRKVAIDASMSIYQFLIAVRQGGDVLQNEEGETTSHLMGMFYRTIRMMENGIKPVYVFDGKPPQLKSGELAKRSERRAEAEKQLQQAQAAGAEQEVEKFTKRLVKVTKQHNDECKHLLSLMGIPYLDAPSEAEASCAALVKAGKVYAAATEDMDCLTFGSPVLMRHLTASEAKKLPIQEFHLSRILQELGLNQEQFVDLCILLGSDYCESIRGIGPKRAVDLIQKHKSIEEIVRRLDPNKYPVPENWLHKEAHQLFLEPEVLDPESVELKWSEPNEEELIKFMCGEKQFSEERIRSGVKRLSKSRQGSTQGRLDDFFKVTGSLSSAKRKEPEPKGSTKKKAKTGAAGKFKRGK
Chain of Thioredoxin reductase 1, cytoplasmic (Rattus norvegicus) (O89049 whole entry, looked up): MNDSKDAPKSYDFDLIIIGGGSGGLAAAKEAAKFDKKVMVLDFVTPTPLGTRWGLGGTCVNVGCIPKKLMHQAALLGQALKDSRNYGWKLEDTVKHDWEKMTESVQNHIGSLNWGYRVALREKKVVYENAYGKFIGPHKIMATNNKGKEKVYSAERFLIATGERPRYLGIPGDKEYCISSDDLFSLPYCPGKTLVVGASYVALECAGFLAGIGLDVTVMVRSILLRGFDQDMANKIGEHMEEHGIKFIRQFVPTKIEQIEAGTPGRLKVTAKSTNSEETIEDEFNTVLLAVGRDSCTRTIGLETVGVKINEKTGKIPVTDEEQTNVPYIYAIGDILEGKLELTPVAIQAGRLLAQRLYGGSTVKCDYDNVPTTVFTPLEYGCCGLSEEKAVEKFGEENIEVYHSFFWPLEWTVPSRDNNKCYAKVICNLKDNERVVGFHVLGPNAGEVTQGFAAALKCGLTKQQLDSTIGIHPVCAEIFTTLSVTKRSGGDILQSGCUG
Chain of Chromobox protein homolog 1 (Homo sapiens) (P83916 whole entry, looked up): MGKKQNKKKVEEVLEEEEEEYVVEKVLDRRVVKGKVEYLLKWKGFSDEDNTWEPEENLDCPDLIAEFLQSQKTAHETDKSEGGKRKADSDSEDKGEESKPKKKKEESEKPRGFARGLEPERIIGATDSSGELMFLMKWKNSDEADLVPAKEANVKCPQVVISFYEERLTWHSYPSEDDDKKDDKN
Chain of D(1A) dopamine receptor (Homo sapiens) (P21728 whole entry, looked up): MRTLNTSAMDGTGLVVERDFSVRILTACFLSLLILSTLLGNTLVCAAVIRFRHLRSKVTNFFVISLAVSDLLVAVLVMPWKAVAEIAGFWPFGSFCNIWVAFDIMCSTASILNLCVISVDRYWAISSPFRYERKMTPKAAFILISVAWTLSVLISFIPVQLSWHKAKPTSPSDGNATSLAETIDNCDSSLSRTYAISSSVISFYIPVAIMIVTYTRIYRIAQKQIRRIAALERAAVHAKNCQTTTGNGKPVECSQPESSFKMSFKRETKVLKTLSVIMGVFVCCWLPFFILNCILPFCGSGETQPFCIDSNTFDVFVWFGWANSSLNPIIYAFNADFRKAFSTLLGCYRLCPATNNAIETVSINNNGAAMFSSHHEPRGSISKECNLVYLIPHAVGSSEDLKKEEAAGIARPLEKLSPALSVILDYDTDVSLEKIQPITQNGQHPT
Chain of M-phase phosphoprotein 8 (Homo sapiens) (Q99549 whole entry, looked up): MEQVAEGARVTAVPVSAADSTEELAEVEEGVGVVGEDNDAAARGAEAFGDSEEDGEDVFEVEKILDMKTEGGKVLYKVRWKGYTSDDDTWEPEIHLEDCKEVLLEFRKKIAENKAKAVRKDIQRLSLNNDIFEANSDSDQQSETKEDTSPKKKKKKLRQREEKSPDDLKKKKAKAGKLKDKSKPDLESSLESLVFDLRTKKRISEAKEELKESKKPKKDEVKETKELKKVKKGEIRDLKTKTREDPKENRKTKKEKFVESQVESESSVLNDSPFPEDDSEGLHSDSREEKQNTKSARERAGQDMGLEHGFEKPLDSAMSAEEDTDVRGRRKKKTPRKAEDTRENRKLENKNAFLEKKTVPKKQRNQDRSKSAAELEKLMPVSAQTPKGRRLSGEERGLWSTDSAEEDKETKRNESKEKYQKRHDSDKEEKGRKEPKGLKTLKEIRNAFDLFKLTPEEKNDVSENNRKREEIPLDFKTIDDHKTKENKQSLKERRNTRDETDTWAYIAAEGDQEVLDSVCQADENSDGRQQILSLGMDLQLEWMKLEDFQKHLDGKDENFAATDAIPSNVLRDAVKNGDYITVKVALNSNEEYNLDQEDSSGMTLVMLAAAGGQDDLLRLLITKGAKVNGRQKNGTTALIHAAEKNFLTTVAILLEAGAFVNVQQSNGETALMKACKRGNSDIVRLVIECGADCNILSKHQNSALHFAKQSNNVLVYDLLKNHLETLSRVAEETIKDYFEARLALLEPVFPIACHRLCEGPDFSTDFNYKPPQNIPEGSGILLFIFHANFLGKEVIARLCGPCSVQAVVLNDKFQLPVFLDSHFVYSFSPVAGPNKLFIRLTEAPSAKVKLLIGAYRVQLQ
Chain of Thyrotropin receptor (Homo sapiens) (P16473 whole entry, looked up): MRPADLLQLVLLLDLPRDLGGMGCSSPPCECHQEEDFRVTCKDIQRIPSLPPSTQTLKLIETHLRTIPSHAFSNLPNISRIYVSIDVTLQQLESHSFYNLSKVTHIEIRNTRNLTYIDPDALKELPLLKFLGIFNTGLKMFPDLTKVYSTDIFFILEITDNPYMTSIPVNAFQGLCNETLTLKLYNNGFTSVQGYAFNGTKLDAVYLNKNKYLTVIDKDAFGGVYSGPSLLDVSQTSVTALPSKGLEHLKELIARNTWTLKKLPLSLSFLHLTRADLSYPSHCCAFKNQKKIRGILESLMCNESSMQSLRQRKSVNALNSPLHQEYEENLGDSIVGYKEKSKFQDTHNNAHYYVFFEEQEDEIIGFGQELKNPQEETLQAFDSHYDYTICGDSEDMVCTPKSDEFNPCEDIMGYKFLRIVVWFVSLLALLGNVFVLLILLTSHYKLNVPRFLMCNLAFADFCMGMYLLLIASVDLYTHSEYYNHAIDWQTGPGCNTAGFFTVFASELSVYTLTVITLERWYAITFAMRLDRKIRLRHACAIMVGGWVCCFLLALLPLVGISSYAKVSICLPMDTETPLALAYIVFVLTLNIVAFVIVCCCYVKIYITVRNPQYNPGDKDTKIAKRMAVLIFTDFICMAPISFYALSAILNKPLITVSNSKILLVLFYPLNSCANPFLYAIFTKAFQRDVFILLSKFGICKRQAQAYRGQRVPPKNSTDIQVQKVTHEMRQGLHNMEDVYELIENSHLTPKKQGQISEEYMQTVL
Chain of ATP-dependent 6-phosphofructokinase (Trypanosoma brucei brucei) (O15648 whole entry, looked up): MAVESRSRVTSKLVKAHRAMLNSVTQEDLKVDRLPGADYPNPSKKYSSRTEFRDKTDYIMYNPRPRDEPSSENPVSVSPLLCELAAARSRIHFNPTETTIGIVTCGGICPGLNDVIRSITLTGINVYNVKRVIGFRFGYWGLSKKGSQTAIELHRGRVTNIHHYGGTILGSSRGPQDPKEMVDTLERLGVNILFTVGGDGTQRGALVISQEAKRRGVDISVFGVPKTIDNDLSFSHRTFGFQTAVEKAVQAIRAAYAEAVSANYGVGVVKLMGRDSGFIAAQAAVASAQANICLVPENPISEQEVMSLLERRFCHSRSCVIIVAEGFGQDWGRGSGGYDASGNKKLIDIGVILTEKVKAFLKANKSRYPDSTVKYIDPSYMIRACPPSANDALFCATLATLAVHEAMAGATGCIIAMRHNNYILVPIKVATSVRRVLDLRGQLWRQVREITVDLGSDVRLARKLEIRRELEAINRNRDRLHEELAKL
Chain of Ubiquitin carboxyl-terminal hydrolase 2 (Homo sapiens) (O75604 whole entry, looked up): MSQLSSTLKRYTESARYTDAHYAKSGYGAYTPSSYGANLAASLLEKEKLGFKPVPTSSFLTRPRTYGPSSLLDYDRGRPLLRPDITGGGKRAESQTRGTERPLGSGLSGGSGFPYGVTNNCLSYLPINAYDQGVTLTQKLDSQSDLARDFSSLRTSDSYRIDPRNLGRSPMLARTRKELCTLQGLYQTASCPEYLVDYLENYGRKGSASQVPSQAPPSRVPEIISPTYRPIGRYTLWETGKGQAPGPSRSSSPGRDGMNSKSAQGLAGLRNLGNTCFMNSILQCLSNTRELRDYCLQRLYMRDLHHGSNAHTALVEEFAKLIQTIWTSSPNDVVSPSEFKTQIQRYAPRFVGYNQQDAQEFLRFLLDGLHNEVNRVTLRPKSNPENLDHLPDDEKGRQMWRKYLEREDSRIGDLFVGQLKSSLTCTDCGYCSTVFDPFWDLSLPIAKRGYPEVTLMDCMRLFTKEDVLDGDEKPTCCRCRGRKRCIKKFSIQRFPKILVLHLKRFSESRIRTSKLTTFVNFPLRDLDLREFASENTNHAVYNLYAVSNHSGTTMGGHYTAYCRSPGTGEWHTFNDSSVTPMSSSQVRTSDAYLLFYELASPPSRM
Chain of Methanococcus maripaludis chaperonin (MmCpn) (Q6LX38 1-543): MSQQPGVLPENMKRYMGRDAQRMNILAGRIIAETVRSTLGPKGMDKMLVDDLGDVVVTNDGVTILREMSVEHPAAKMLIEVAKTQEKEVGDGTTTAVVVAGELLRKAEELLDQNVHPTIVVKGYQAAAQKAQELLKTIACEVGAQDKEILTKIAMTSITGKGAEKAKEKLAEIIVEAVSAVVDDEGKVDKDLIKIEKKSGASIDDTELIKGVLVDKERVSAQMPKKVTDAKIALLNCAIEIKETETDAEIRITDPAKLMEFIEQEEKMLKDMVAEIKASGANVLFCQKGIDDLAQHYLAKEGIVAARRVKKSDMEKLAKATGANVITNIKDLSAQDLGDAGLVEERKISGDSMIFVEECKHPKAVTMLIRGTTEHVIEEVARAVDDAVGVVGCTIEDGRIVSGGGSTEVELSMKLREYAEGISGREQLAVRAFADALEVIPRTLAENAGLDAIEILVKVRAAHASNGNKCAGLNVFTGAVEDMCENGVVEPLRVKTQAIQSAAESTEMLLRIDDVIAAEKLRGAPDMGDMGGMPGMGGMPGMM

Consider `Cc1cc2c(C(C)C)c(O)c(O)c(C=O)c2c(O)c1-c1c(C)cc2c(C(C)C)c(O)c(O)c(C=O)c2c1O`, for which the call in assay [1], in [2] and in assay [3] was inactive. Besides, the Potency result in [4] is “inactive”.

For `C[C@]12CCC(=O)C=C1CC[C@@H]1[C@@H]2[C@@H](O)C[C@@]2(C)[C@H]1CC[C@]2(O)C(=O)CO`, the molecule was called inactive in assay [5], in assay [1], in assay [2], in assay [7], in assay [8] and in assay [3]. The Potency entry in assay [6], in assay [9], in assay [10], in assay [11], in assay [12] and in [13] was “inactive” in each case. In addition, the Potency entry in assay [4] and in assay [14] was “inactive” throughout.

Regarding `NNCCc1ccccc1`, the result in assay [5], in assay [1], in assay [2], in assay [8], in assay [3] and in assay [17] was inactive. Also, the result in assay [18] and in [19] was inactive. Also, the Potency result in assay [6], in assay [15], in assay [16], in [9], in assay [10] and in assay [11] was “inactive” throughout. Moreover, the Potency result in [12], in assay [13], in assay [4] and in [14] was “inactive” in each case.

Turning to `CC(C)(Sc1ccc(CCN(CCCCC2CCCCC2)C(=O)NC2CCCCC2)cc1)C(=O)O`, the Potency in assay [6] is 26.7 µM (active); in assay [11] it was 56.2 µM (active) and inactive; in [12], 56.2 µM (active); in [13] it was 11.2 µM (active). Further, the molecule was classed as inactive in assay [1], in assay [2], in assay [8], in [3], in [17] and in [18]. The Potency entry in assay [15], in assay [16], in assay [9], in assay [10] and in assay [4] was “inactive” throughout.

As for `CCOC(=O)N1CCC(=C2c3ccc(Cl)cc3CCc3cccnc32)CC1`, the molecule was classed as inactive in assay [5], in [1], in [2], in [8], in [3] and in assay [17]. Further, the Potency result in [6], in assay [9], in [10], in assay [11], in assay [13] and in assay [4] was “inactive” each time. Besides, the Potency result in [14] was “inactive”.

For the molecule `CC(C)NCC(O)COc1ccc(COCCOC(C)C)cc1` (centres undefined), the outcome in assay [5], in assay [1], in assay [20], in assay [7], in [8] and in assay [3] was inactive. The outcome in assay [17], in assay [18] and in assay [19] was inactive. Also, the Potency entry in assay [6], in [15], in assay [16], in assay [9], in assay [10] and in assay [11] was “inactive” each time. For the same molecule, the Potency result in assay [13], in [4] and in assay [14] was “inactive” throughout.

Turning to `O=C1CCc2cc(OCCCCc3nnnn3C3CCCCC3)ccc2N1`, the molecule was called inactive in assay [5], in assay [1], in assay [2], in assay [8], in assay [3] and in assay [17]. Besides, the molecule was called inactive in assay [18]. Besides, the Potency result in assay [6], in assay [15], in [16], in assay [9], in [10] and in assay [11] was “inactive” in each case. Also, the Potency entry in assay [12], in assay [13], in assay [4] and in assay [14] was “inactive” throughout.

Regarding `O=C(Nc1nc2ccccc2n1CCN1CCOCC1)c1cccc([N+](=O)[O-])c1`, the call in assay [5], in [1], in assay [20], in [2], in assay [8] and in assay [3] was inactive. Besides, the Potency result in assay [6], in assay [9], in assay [10], in assay [11], in assay [13] and in assay [14] was “inactive” each time.

For `O=C(O)COCCN1CCN(C(c2ccccc2)c2ccc(Cl)cc2)CC1` (centres undefined), the result in [5], in [1], in assay [20], in [2], in assay [8] and in assay [3] was inactive. Besides, the Potency entry in assay [9], in assay [10], in assay [11], in [12], in assay [13] and in assay [4] was “inactive” each time. Besides, the Potency entry in [14] was “inactive”.

Turning to `Nc1nc2c(ncn2COCCO)c(=O)[nH]1`, the Potency result in assay [6], in [15], in assay [16], in assay [9], in assay [11] and in assay [12] was “inactive” throughout. For the same molecule, the Potency result in [13], in assay [4] and in [14] was “inactive” in each case. Moreover, the call in assay [1], in assay [20], in assay [2], in assay [7], in assay [3] and in assay [18] was inactive. Also, in [19], the molecule was called inactive.

Regarding `Nc1ncnc2nc(-c3ccc(N4CCOCC4)nc3)cc(-c3cccc(Br)c3)c12`, the outcome in assay [5], in assay [1], in [2], in assay [7], in [8] and in assay [3] was inactive. Also, the Potency result in [6], in assay [11], in assay [13], in assay [4] and in assay [14] was “inactive” throughout.

With `Cc1cnc(NC(=O)C2=C(O)c3ccccc3S(=O)(=O)N2C)s1`, the Potency entry in [6], in assay [15], in [16], in assay [11], in assay [12] and in [13] was “inactive” throughout. The Potency entry in assay [4] and in assay [14] was “inactive” throughout. The call in assay [1], in [2], in [8] and in assay [3] was inactive.

Regarding `CC(c1cc2ccccc2s1)N(O)C(N)=O` (centres undefined), the outcome in [19] was inactive.
